# From PubChem BioAssay (NCI)
# “And” between values parts separate entries of the source, which are not always exact repeats. Identical values can stand only once. This is part of a sample that, as a whole, favours compounds with a hit. Of some 83,000 tested, about 20% had one in any assay.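 Plates (96-well) were seeded with cells, treated with compound at one concentration, and incubated for 48 hours before percent growth was determined.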 The source made the active and inactive calls. The calls were made as follows: active = growth percent below 10; inactive = the rest.
# Experiments:
# Test in all cases: NCI-60 one-dose screen, 48 h (100 = growth as untreated, 0 = no growth, -100 = all killed)
# Conditions in all cases: 10 µM unless noted
# [1] = tested on: T-47D breast
# [2] = tested on: MDA-MB-435 melanoma
# [3] = tested on: SW-620 colon
# [4] = tested on: MCF7 breast
# [5] = tested on: HCT-116 colon
# [6] = tested on: HCC-2998 colon
# [7] = tested on: KM12 colon
SMILES,growth [1],growth [2],growth [3],growth [4],growth [5],growth [6],growth [7]
COc1ccc(/C=C/C(=O)c2cc3c(N)c(C(=O)Nc4ccccc4Cl)sc3nc2C)cc1,30.3% (inactive),-61.6% (active),48.1% (inactive),17.2% (inactive),59% (inactive),51.3% (inactive),51.6% (inactive)
CCCCCCCCn1ccc2cc(NC(=O)CN3CCN(c4nc(C)cc(N5CCCCC5)n4)CC3)ccc21,79.6% (inactive),92.4% (inactive),87.6% (inactive),70.8% (inactive),76% (inactive),117% (inactive),86.4% (inactive)
N#C/C(=C\c1ccccc1Cl)c1cc2ccccc2[nH]1,38% (inactive),101% (inactive),89% (inactive),36% (inactive),87.4% (inactive),111% (inactive),82.6% (inactive)
CC(C)=CCc1cc(O)c(O)c2oc3cc(O)cc(O)c3c(=O)c12,69.5% (inactive),61.1% (inactive),,91.6% (inactive),43.1% (inactive),104% (inactive),59.8% (inactive)
O=C(NNc1ccccc1)c1ncc[nH]1,43.6% (inactive),24.2% (inactive),60.7% (inactive),56.5% (inactive),64.4% (inactive),60.6% (inactive),29.5% (inactive)
CCCCCC#CC1OC23CCCCC2C(C#N)(C(=N)O3)C1(C#N)C#N (centres undefined),113% (inactive),92.6% (inactive),95.5% (inactive),88.4% (inactive),89.2% (inactive),102% (inactive),99.3% (inactive)
CCOC(=O)c1cnn(CC(O)CC)c1NC(=O)NCc1ccccc1C(F)(F)F (centres undefined),86.7% (inactive),105% (inactive),,93.7% (inactive),78.5% (inactive),100% (inactive),103% (inactive)
CC12OC(CC(O)C1O)n1c3ccccc3c3c4c(c5c6ccccc6n2c5c31)C(=O)N(CCN1CCOCC1)C4=O (centres undefined),-5.19% (active),21.7% (inactive),16% (inactive),4.28% (active),14.1% (inactive),6.48% (active),14.6% (inactive)
COC(=O)c1c2c(c(C)[n+]([O-])c1C)C(=O)C(NCCN1CCOCC1)=CC2=O,80.6% (inactive),49.9% (inactive),64.3% (inactive),55.9% (inactive),28.3% (inactive),74.1% (inactive),71.6% (inactive)
O=C1C=CC(=O)N1c1ccc2ccccc2c1,88.7% (inactive) and 88.6% (inactive),120% (inactive) and 95.4% (inactive),19.4% (inactive) and -15.2% (active),95.4% (inactive) and 106% (inactive),44.9% (inactive) and 54.9% (inactive),100% (inactive) and 106% (inactive),103% (inactive) and 104% (inactive)
CCCCCCNC(=O)Oc1ccc(/C(=C(/CC)Cc2ccccc2)c2ccc(OCCCN(C)C)cc2)cc1,54.4% (inactive),87.8% (inactive),59.6% (inactive),22.9% (inactive),39.8% (inactive),24.1% (inactive),82.4% (inactive)
COc1ccc(Oc2nc(Nc3ccc(N4CCOCC4)cc3)ncc2NC(=O)c2cc(OC)cc(OC)c2)cc1,93.6% (inactive),40.4% (inactive),71.4% (inactive),76.9% (inactive),87.9% (inactive),98.4% (inactive),79.3% (inactive)
O=C(c1cccc(Br)c1)N1CCN(c2ccnc3cc(Cl)ccc23)CC1,44.4% (inactive),90.2% (inactive),101% (inactive),88.7% (inactive),84.5% (inactive),109% (inactive),96.4% (inactive)
CCCNNC(=O)/C=C/c1ccc(CNCCc2c(C)[nH]c3ccccc23)cc1,-7.33% [2.5 µM] (active),14% [2.5 µM] (inactive),10.7% [2.5 µM] (inactive),24.2% [2.5 µM] (inactive),0.525% [2.5 µM] (active),13.3% [2.5 µM] (inactive),28.8% [2.5 µM] (inactive)
Cc1nc(-n2[nH]c(=O)ccc2=O)sc1N=Nc1ccccc1,94% (inactive),102% (inactive),98.1% (inactive),94.2% (inactive),97.5% (inactive),115% (inactive),
O=C(c1ccc(Nc2nccc(NCCCNc3ccnc4cc(Cl)ccc34)n2)cc1)N1CCCCC1,54.3% (inactive),34.1% (inactive),26.3% (inactive),23.1% (inactive),26.7% (inactive),26% (inactive),37.5% (inactive)
